Assay results published in PubChem BioAssay (Tox21).
A number with no mark means an inactive call. Inconclusive results are not listed. Entries that show only a call come without a potency. Active and inactive are the calls of the source. Unless noted, the call rests on the fitted dose curve; in most records, active means well fitted curve in the direction sought with a large enough effect in the repeat runs; inconclusive means weak or mixed curves; inactive means no such curve, though single readings can be large; an effect the other way counts as inactive or inconclusive.

Tests used:
[1] = molecular target: Progesterone receptor (Homo sapiens) (UniProt P06401); assay: qHTS assay to identify small molecule antagonists of the progesterone receptor (PR) signaling pathway (AID 1346795; active means well fitted inhibition curve with a large enough effect in the signal ratio in the repeat runs, not every such curve was filed as active; the % refers to the signal ratio)
Chain of Progesterone receptor (Homo sapiens) (P06401 whole entry, looked up): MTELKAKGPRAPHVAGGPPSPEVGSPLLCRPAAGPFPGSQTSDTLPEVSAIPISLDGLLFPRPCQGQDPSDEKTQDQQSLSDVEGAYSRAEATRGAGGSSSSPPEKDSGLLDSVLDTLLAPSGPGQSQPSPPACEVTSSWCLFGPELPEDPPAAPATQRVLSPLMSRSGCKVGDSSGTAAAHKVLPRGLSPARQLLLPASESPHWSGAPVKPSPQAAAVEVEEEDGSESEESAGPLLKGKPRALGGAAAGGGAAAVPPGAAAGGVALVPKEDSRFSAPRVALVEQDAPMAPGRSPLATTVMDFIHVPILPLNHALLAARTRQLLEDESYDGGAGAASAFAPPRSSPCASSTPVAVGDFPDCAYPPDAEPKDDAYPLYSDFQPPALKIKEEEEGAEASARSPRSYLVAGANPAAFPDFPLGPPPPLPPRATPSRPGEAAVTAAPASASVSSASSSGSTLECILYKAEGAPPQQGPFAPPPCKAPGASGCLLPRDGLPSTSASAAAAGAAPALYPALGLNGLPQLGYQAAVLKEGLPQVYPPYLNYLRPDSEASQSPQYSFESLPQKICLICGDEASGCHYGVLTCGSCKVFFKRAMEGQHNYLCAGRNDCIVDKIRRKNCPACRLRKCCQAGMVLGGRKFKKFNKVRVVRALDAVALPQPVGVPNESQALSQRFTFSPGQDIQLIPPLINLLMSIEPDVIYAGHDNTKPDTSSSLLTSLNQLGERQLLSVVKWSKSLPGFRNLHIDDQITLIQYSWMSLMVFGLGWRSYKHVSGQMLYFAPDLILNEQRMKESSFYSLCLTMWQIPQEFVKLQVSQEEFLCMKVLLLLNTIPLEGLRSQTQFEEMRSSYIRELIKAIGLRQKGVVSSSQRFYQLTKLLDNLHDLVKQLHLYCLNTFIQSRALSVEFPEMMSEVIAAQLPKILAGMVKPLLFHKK
Outline: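 After 6 hr plating at 37C in 2% stripped-serum medium, PR-UAS-bla HEK293T cells got compounds, then 1 nM R5020. Sixteen hours later, LiveBLAzer substrate was applied for 2 hr at room temperature and fluorescence was recorded.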

[2] = qHTS assay to identify small molecule antagonists of the progesterone receptor (PR) signaling pathway - cell viability counter screen (AID 1346798); further: nearly all actives have a fitted effect of over 50% in size; further: potency means the concentration at half of the fitted maximal effect
Outline: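 Viability was determined by ATP-based luminescence (CellTiter-Glo) in PR-UAS-bla HEK293T cells cultured in 2% charcoal-stripped serum and incubated 16 hr with compounds under R5020 stimulation.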

[3] = qHTS assay to identify small molecule agonists of the progesterone receptor (PR) signaling pathway - cell viability counter screen (AID 1346799; calls by dose curve; further: nearly all actives have a fitted effect of over 45% in size; further: potency means the concentration at half of the fitted maximal effect)
Outline: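 Viability was scored by ATP luminescence (CellTiter-Glo, 30 min, room temperature) in the same wells used for the reporter readout, after 16 hr compound exposure of PR-UAS-bla HEK293T cells.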

[4] = qHTS assay to identify small molecule antagonists of the TGF-beta/Smad signaling pathway - cell viability counter screen (AID 1346824); further: nearly all actives have a fitted effect of over 50% in size
Outline: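 Cytotoxicity counter-screen run in the same wells as the beta-lactamase Smad reporter read: CellTiter-Glo luminescence after 30 min at room temperature. HEK 293T SBE-bla cells had 5 hr compound exposure at 37 C with TGF-beta1 (0.25 ng/mL stock).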

[5] = qHTS assay to identify small molecule agonists of the TGF-beta/Smad signaling pathway - cell viability counter screen (AID 1346829); further: top concentration of the series differs between compounds; nearly all actives have a fitted effect of over 45% in size
Outline: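 Same-well cytotoxicity: CellTiter-Glo added after the 2 hr room-temperature beta-lactamase substrate step, luminescence measured 30 min later; cells had 5 hr of compound at 37 C.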

[6] = qHTS assay to identify small molecule agonists of the TGF-beta/Smad signaling pathway (AID 1346859; active means well fitted activation curve with a large enough effect in the signal ratio in the repeat runs, not every such curve was filed as active; the % refers to the signal ratio; further: series mostly up to about 77 µM)
Outline: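 Dual-wavelength fluorescence (460/530 nm emission) quantified beta-lactamase expression under the Smad binding element in HEK 293T cells following 5 hr compound treatment at 37 C.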

[7] = Human pregnane X receptor (PXR) small molecule agonists, qHTS cell viability counter screen (AID 1346977); further: nearly all actives have a fitted effect of over 50% in size
Outline: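 HepG2 cells stably carrying the PXR-Luc reporter are cultured with 5% charcoal-stripped FBS and treated with compounds for 24hr. CellTiter-Fluor is added at 23hr and fluorescence is read after 1hr.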

[8] = Caspase-3/7 induction in HepG2 cells by small molecules, qHTS assay (AID 1346978); further: nearly all actives have a fitted effect of over 15% in size
Outline: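 Caspase-3/7 induction was measured by Caspase-Glo 3/7 luminescence (30 min, room temperature) after a 17 hr compound exposure of wild-type HepG2 cells seeded at 2,000 per well and pre-incubated 5 hr.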

[9] = molecular target: Thyrotropin-releasing hormone receptor (Homo sapiens) (UniProt P34981); assay: qHTS assay to identify small molecule antagonists of the thyrotropin-releasing hormone receptor (TRHR) signaling pathway (AID 1346877; active means well fitted inhibition curve with a large enough effect in the repeat runs, not every such curve was filed as active; further: series mostly up to about 51 µM)
Chain of Thyrotropin-releasing hormone receptor (Homo sapiens) (P34981 whole entry, looked up): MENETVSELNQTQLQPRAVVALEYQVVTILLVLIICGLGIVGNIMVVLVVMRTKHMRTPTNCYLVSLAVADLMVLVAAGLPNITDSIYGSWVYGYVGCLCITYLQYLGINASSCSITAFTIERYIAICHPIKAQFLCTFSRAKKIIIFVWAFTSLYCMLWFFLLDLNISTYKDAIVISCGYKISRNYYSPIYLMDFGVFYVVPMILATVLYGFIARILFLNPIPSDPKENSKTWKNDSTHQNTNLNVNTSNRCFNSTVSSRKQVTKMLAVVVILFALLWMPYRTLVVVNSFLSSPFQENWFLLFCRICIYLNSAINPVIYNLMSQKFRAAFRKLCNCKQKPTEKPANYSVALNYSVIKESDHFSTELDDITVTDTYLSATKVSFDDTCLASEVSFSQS
Outline: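 Antagonist mode: after a 5 min room-temperature compound exposure, cells were stimulated with 1 nM (final) TRH. Dye-loaded TRHR-HEK293 cells were used, and calcium-dependent fluorescence was followed for 3 min, with 15-point titrations run in triplicate.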

[10] = molecular target: Thyrotropin-releasing hormone receptor (Homo sapiens) (UniProt P34981); assay: qHTS assay to identify small molecule agonists of the thyrotropin-releasing hormone receptor (TRHR) signaling pathway (AID 1346891; calls by dose curve;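 further: HEK293 cells expressing TRHR with calcium dye readout; series mostly up to about 58 µM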)
Outline: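 Kinetic fluorescence (3 min, 1 s intervals) reported intracellular calcium after compound transfer onto TRHR-Hek293 cells pre-loaded with dye for 2 h at 37 °C.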

CN(C)C(=O)CNC(=O)Cc1ccccc1
Potency [1]: inactive | Potency [2]: inactive | Potency [3]: inactive | outcome [4]: inactive | outcome [5]: inactive | outcome [6]: inactive | Potency [7]: inactive | Potency [8]: inactive

CC(=O)OC(C)OC(=O)C(C)c1ccc(-c2ccccc2)c(F)c1 (stereo not given)
Potency [1]: inactive | Potency [2]: inactive | Potency [3]: inactive | outcome [4]: inactive | outcome [5]: inactive | outcome [6]: inactive | Potency [7]: inactive | Potency [8]: inactive

CCN(C)C(=O)Oc1cccc([C@H](C)N(C)C)c1
Potency [1]: inactive | Potency [2]: inactive | Potency [3]: inactive | outcome [4]: inactive | outcome [5]: inactive | outcome [6]: inactive | outcome [9]: inactive | Potency [7]: inactive | Potency [8]: inactive

C=Cc1ccccn1
Potency [1]: inactive | Potency [2]: inactive | Potency [3]: inactive | outcome [4]: inactive | outcome [5]: inactive | outcome [6]: inactive | outcome [9]: inactive | Potency [7]: inactive

O=Cc1ccc(Cl)c(Cl)c1
Potency [1]: inactive | Potency [2]: inactive | Potency [3]: inactive | outcome [4]: inactive | outcome [5]: inactive | outcome [6]: inactive | Potency [7]: inactive | Potency [8]: inactive

CC(=O)NCCCCCC(=O)O
Potency [1]: inactive | Potency [2]: inactive | Potency [3]: inactive | outcome [4]: inactive | outcome [5]: inactive | outcome [6]: inactive | outcome [9]: inactive | Potency [7]: inactive

O=C(O)Cc1cn(-c2ccccc2)nc1-c1ccc(Cl)cc1
Potency [1]: inactive | Potency [2]: inactive | Potency [3]: inactive | outcome [4]: inactive | outcome [5]: inactive | outcome [9]: inactive | outcome [10]: inactive | Potency [7]: inactive | Potency [8]: inactive

Cc1cc(NC(=O)C2=C(O)c3ccccc3S(=O)(=O)N2C)no1
Potency [1]: inactive | Potency [2]: inactive | Potency [3]: inactive | outcome [4]: inactive | outcome [5]: inactive | outcome [6]: inactive | outcome [9]: inactive | Potency [7]: inactive | Potency [8]: inactive

CCCCNc1ccc(C(=O)OCCN(C)C)cc1
Potency [1]: inactive | Potency [2]: inactive | Potency [3]: inactive | outcome [4]: inactive | outcome [5]: inactive | outcome [6]: inactive | outcome [9]: inactive | Potency [7]: inactive | Potency [8]: inactive

Cc1cccc(C)c1OCC(C)N (stereo not given)
Potency [1]: inactive | Potency [2]: inactive | Potency [3]: inactive | outcome [4]: inactive | outcome [5]: inactive | outcome [6]: inactive | outcome [9]: inactive | Potency [7]: inactive | Potency [8]: inactive

CC(=O)Nc1cccc(C)c1
Potency [1]: inactive | Potency [2]: inactive | Potency [3]: inactive | outcome [4]: inactive | outcome [5]: inactive | outcome [6]: inactive | Potency [7]: inactive | Potency [8]: inactive

O=C(NCCN1CCOCC1)c1ccc(Cl)cc1
Potency [1]: inactive | Potency [2]: inactive | Potency [3]: inactive | outcome [4]: inactive | outcome [5]: inactive | outcome [6]: inactive | Potency [7]: inactive

CCC(C)(CCC(C)C)C(=O)O (stereo not given)
Potency [1]: inactive | Potency [2]: inactive | Potency [3]: inactive | outcome [4]: inactive | outcome [5]: inactive | outcome [6]: inactive | Potency [7]: inactive | Potency [8]: inactive

COc1ccc2c(c1OC)C(=O)O[C@@H]2[C@H]1c2c(cc3c(c2OC)OCO3)CCN1C
Potency [1]: inactive | Potency [2]: inactive | Potency [3]: inactive | outcome [4]: inactive | outcome [5]: inactive | outcome [6]: inactive | outcome [9]: inactive | Potency [8]: inactive

COc1ccc(OC)c(Cl)c1
Potency [1]: inactive | Potency [2]: inactive | Potency [3]: inactive | outcome [4]: inactive | outcome [5]: inactive | outcome [6]: inactive | outcome [9]: inactive | Potency [7]: inactive | Potency [8]: inactive

C[C@H](N)[C@H](O)c1cccc(O)c1
Potency [1]: inactive | Potency [2]: inactive | Potency [3]: inactive | outcome [4]: inactive | outcome [5]: inactive | outcome [9]: inactive | outcome [10]: inactive | Potency [7]: inactive | Potency [8]: inactive

NC(CO)C(=O)NNCc1ccc(O)c(O)c1O (stereo not given)
Potency [1]: inactive | Potency [2]: inactive | Potency [3]: inactive | outcome [4]: inactive | outcome [5]: inactive | outcome [6]: inactive | Potency [7]: inactive | Potency [8]: inactive

O=C1CC(c2ccc(Cl)cc2)CC(=O)N1
Potency [1]: inactive | Potency [2]: inactive | Potency [3]: inactive | outcome [4]: inactive | outcome [5]: inactive | outcome [6]: inactive | outcome [9]: inactive | Potency [7]: inactive | Potency [8]: inactive

C=C(C)C(=O)OCc1ccccc1
Potency [1]: inactive | Potency [2]: 30.6 µM (active) | Potency [3]: 48.6 µM (active) | outcome [4]: inactive | outcome [5]: inactive | outcome [6]: inactive | Potency [7]: inactive | Potency [8]: inactive

CC(C)(C)c1nnc(NS(=O)(=O)c2ccc(N)cc2)s1
Potency [1]: inactive | Potency [2]: inactive | Potency [3]: inactive | outcome [4]: inactive | outcome [5]: inactive | outcome [6]: inactive | Potency [7]: inactive | Potency [8]: inactive

CCOC(=O)c1ncn2c1CN(C)C(=O)c1cc(F)ccc1-2
Potency [1]: inactive | Potency [2]: inactive | Potency [3]: inactive | outcome [4]: inactive | outcome [5]: inactive | outcome [6]: inactive | Potency [7]: inactive | Potency [8]: inactive

O=C(NCC(O)CO)c1c(I)c(C(=O)NCC(O)CO)c(I)c(N(CCO)C(=O)CO)c1I (stereo not given)
Potency [1]: inactive | Potency [2]: inactive | Potency [3]: inactive | outcome [4]: inactive | outcome [5]: inactive | outcome [9]: inactive | outcome [10]: inactive | Potency [7]: inactive | Potency [8]: inactive

COCCOCCOCCOCCO
Potency [1]: inactive | Potency [2]: inactive | Potency [3]: inactive | outcome [4]: inactive | outcome [5]: inactive | outcome [6]: inactive | outcome [9]: inactive | Potency [7]: inactive | Potency [8]: inactive

CCCCCCCCSCC
Potency [1]: inactive | Potency [2]: inactive | Potency [3]: inactive | outcome [4]: inactive | outcome [5]: inactive | outcome [9]: inactive | outcome [10]: inactive | Potency [7]: inactive | Potency [8]: inactive

CC1COc2ccccc2N1 (stereo not given)
Potency [1]: inactive | Potency [2]: inactive | Potency [3]: inactive | outcome [4]: inactive | outcome [5]: inactive | outcome [6]: inactive | outcome [9]: inactive | Potency [7]: inactive | Potency [8]: inactive

CCCCOCCOC(=O)COc1nc(Cl)c(Cl)cc1Cl
Potency [1]: inactive | Potency [2]: inactive | Potency [3]: inactive | outcome [4]: inactive | outcome [5]: inactive | outcome [6]: inactive | outcome [9]: inactive | Potency [7]: inactive | Potency [8]: inactive
